This note sets out measurements from PubChem BioAssay (NCATS).

Each structure is given as a SMILES string. Where “and” joins values, the source holds several entries; their conditions need not be identical. Identical values can stand only once. A number with no mark means an inactive call. Inconclusive results are not listed. Calls of active or inactive are those of the source. Unless noted, the call rests on the fitted dose curve; in most records, active means well fitted curve in the direction sought with a large enough effect; inconclusive means small, poorly fitted or top-dose-only effect, or another doubt; inactive means no such curve, though single readings can be large; an effect the other way counts as inactive or inconclusive.

Experiment [1] in a line: Cell Viability - Jurkat (AID 426;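 active means dose-dependent loss of cell ATP signal giving a full or clear fitted curve, ranked by lower potency value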;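 further: potency means the concentration at half of the fitted maximal effect; cells exposed to compound for 40 hours at 37 °C before ATP read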). The settings on record: qHTS. The gist of the method:
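Seed 5000 Jurkat E6-1 cells/well; add compound; incubate 40 hr at 37 °C; add CellTiter-Glo; wait 20 min at room temperature; read luminescence. Fit concentration-response with Hill equation for AC50.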

Experiment [2] can be described thus: Cellular Toxicity (caspase-3) SHSY5Y (AID 657). The settings on record: SH-SY5Y caspase-3 activation; series mostly up to 91.7 µM. The method, boiled down:
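Luminescent caspase-3/7 readout (aminoluciferin release) in SH-SY5Y cells after 16 h compound exposure in complete medium. Activity scaled between DMSO basal and 10 uM staurosporine as 100%; concentration-response fitted to Hill equation for AC50.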

Experiment [3] is described as follows: Cellular Toxicity (caspase-3) Mesangial (AID 660).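 Further: combined caspase 3 and 7 activity read by Caspase-Glo luminescence; cells exposed to compound for 16 h before the caspase read.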 The settings on record: mesangial cells, normalized: DMSO 0%, 100 µM tamoxifen 100%; series mostly up to 91.7 µM. The gist of the method: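 Concentration-response qHTS: compound-induced rise in caspase 3/7 luminescence in human mesangial cells after 16 h, normalized to DMSO and 100 uM tamoxifen controls.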

A short description of experiment [4]: Cellular Toxicity (caspase-3) H-4-II-E (AID 663).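 Further: cells exposed to compound for 16 hr before readout.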 The conditions noted are these: H-4-II-E rat hepatoma; Potency: caspase-3 activation; series mostly up to 92.2 µM. The gist of the method: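 Luminescence from caspase-cleaved aminoluciferin substrate, read 20 min after reagent addition, reports caspase 3/7 activation in rat H-4-II-E cells after 16 hr compound exposure. Normalized to DMSO (basal) and 100 uM tamoxifen (100%); AC50 from Hill fits.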

Experiment [5] addresses Estrogen receptor (Homo sapiens) (UniProt P03372). Kind of experiment: qHTS assay for small molecule antagonists of estrogen receptor alpha signaling (AID 588513; active means well fitted curve in the direction sought with a large enough effect in the signal ratio, with a control signal flat, not every such curve was filed as active; the % refers to the signal ratio; further: on the % scale 0 is the no-effect control and ±100 the full control effect). The settings on record: ER-alpha-UAS-bla HEK293, beta-lactamase ratio, antagonist mode; series mostly up to 76.9 µM. The gist of the method: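 Beta-lactamase reporter, antagonist mode, HEK 293 GripTite cells; 0.5nM E2 stimulus, 18 h, 37 C; CCF4 dye 2 h RT; fluorescence. IC50 and efficacy from Hill fits, normalized to E2 and DMSO.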
(In general: In qHTS, concentration-response curves come from the screen itself.)

The target of experiment [6] is Peroxisome proliferator-activated receptor delta (Homo sapiens) (UniProt Q03181). Briefly: qHTS assay for small molecule antagonists of peroxisome proliferator-activated receptor delta signaling (AID 588535; active means well fitted inhibition curve with a large enough effect in the signal ratio, with a control signal flat, not every such curve was filed as active; the % refers to the signal ratio). The conditions noted are these: HEK293T PPARd-UAS-bla, beta-lactamase FRET ratio, 18 h; series mostly up to 76.7 µM. The gist of the method:
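GeneBLAzer PPAR-delta-UAS-bla HEK293T cells in medium with 2% charcoal/dextran FBS were preincubated 5 hrs at 37 C, then given compounds, incubated 18 hrs at 37 C, and read by CCF4 beta-lactamase fluorescence; IC50 from Hill fits.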

Experiment [7] deals with Peroxisome proliferator-activated receptor gamma (Homo sapiens) (UniProt P37231). Kind of experiment: qHTS assay for small molecule agonists of peroxisome proliferator-activated receptor gamma signaling (AID 588536; active means well fitted curve in the direction sought with a large enough effect in the signal ratio, with a control signal flat, not every such curve was filed as active; the % refers to the signal ratio;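 further: 0% = DMSO basal wells and 100% = rosiglitazone at 2 µM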). The settings on record: HEK293 PPARg-UAS-bla, beta-lactamase ratio, 16 h, percent of rosiglitazone response, DMSO as zero; series mostly up to 76.7 µM. The gist of the method:
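PPAR-gamma-UAS-bla HEK293 cells in medium with 1% charcoal/dextran-treated FBS were exposed to compounds for 16 h at 37 C. Beta-lactamase activity was read with CCF4 substrate (405 nm excitation, 460/530 nm emission).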

Experiment [8] in a line: qHTS assay for small molecule agonists of the antioxidant response element (ARE) signaling pathway (AID 651741; active means well fitted activation curve with a large enough effect in the signal ratio; the % refers to the signal ratio; further: potency means the concentration at half of the fitted maximal effect; on activation: % of control where 0% means no effect). The settings on record: HepG2 ARE-bla reporter, beta-lactamase FRET ratio, 16 h; series mostly up to 96 µM. The gist of the method:
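ARE-bla HepG2 cells (beta-lactamase reporter under ARE control) were plated at 2,000 cells/well, preincubated 5 h at 37 C/5% CO2, then treated with DMSO-dissolved compounds for 16 h at 37 C; LiveBLAzer B/G FRET substrate added, fluorescence read after 2 h at room temperature.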

The nature of experiment [9]: qHTS assay for small molecule activators of the p53 signaling pathway (AID 651743; active means well fitted activation curve with a large enough effect in the signal ratio, not every such curve was filed as active; the % refers to the signal ratio; further: potency means the concentration at half of the fitted maximal effect; on activation: % of control where 0% means no effect). The settings on record: HCT-116 p53RE-bla, beta-lactamase FRET ratio, 16 h; activation: active compounds read high. The gist of the method: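 p53RE-bla HCT-116 cells with a stably integrated beta-lactamase reporter under p53 response elements were plated, rested 5 hours at 37 C/5% CO2, then exposed to compounds in DMSO for 16 hours at 37 C. LiveBLAzer B/G FRET substrate was read after 2 hours at room temperature.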

Experiment [10] is described as follows: qHTS assay for small molecule activators of the nuclear factor-kappa B (NF-kB) signaling pathway (AID 651749; active means well fitted activation curve with a large enough effect in the signal ratio; the % refers to the signal ratio; further: % of control where 0% means no effect). The conditions noted are these: NF-kB-bla ME-180 cells, beta-lactamase FRET ratio, 16 h; active compounds read high. The method, boiled down: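 ME-180 cells stably carrying a beta-lactamase reporter under an NF-kB response element were exposed to compound or DMSO vehicle for 16 hr at 37C, 5% CO2. Pathway activation was read by FRET, since reporter expression disrupts FRET.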

The target in experiment [11] is Nuclear receptor ROR-gamma (Homo sapiens) (UniProt P51449). Briefly: qHTS assay for small molecule antagonists of the retinoid-related orphan receptor gamma (ROR-gamma) signaling pathway (AID 651802). Further: nearly all actives have a fitted effect of over 60% in size. Further: potency means the concentration at half of the fitted maximal effect. The settings on record: ROR-gamma antagonist cell reporter assay; series mostly up to 92.2 µM. The gist of the method:
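Antagonism is scored as a fall in luminescence from a RORE-luciferase reporter in CHO cells expressing ROR under a TET-inducible promoter, measured 16hr after doxycycline induction in the presence of compound.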

Experiment [12] can be described thus: qHTS assay for small molecule antagonists of the retinoid-related orphan receptor gamma (ROR-gamma) signaling pathway - cell viability counter screen (AID 720652; active means well fitted curve in the direction sought with a large enough effect in the repeat runs; an effect the other way counts as inactive or inconclusive;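 further: compound exposure lasted 16 hr before ATP read; on the % scale 0 is the no-effect control and ±100 the full control effect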). The settings on record: RORgamma reporter cell line viability counter screen; series mostly up to 92.2 µM. The gist of the method: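 Cytotoxicity is quantified via intracellular ATP (CellTiter-Glo luminescence) in doxycycline-induced CHO ROR response element-luciferase reporter cells treated with compound for 16 hr at 37 C, 5% CO2.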

A short description of experiment [13]: Cellular Toxicity (caspase-3) BJ (AID 658).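 Further: 0% = DMSO basal and 100% = 10 µM staurosporine.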 The settings on record: BJ fibroblasts, luminescence; Potency: caspase-3 activation; series mostly up to 91.7 µM. The method, boiled down:
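Luminescent aminoluciferin-substrate cleavage reports caspase 3/7 activity in normal human BJ fibroblasts after 16 hr compound exposure at 37 °C. Normalized to DMSO (basal) and 10 uM staurosporine (100%); AC50 from Hill fit of concentration-response.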

The target in experiment [14] is Estrogen receptor (Homo sapiens) (UniProt P03372). Kind of experiment: qHTS assay for small molecule agonists of estrogen receptor alpha signaling (AID 588514; calls by dose curve;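 further: 0% = vehicle only and 100% = reference agonist; nearly all actives have a fitted effect of over 70% in size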). The conditions noted are these: ER-alpha-UAS-bla HEK293, beta-lactamase ratio, 18 h; series mostly up to 76.8 µM. The gist of the method: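 Reporter-gene assay. […] controls beta-lactamase in HEK 293 GripTite cells; after 18 hrs with compound, CCF4 substrate is added for 2 hrs and fluorescence is read.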

For experiment [15], the target named is Vitamin D3 receptor (Homo sapiens) (UniProt P11473). Kind of experiment: qHTS assay for small molecule antagonists of vitamin D receptor signaling (AID 588541; calls by dose curve;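 further: receptor activated by calcitriol during compound treatment; on the % scale 0 is the no-effect control and ±100 the full control effect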). The conditions noted are these: HEK293T VDR-UAS-bla, beta-lactamase ratio, antagonist mode; series mostly up to 76.7 µM. The gist of the method:
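VDR-UAS-bla HEK293T cells (2000/well, 2% charcoal-stripped FBS) were treated with titrated compounds plus 1-alpha,25-dihydroxyvitamin D3 (50 nM or 3 nM final) for 16 h at 37 C. CCF4 beta-lactamase fluorescence was read; Hill fits gave IC50.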

Experiment [16] has the same target. Kind of experiment: qHTS assay for small molecule agonists of vitamin D receptor signaling (AID 588543; calls by dose curve;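 further: 0% = DMSO basal and 100% = reference agonist control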). The conditions noted are these: HEK293T VDR-UAS-bla, beta-lactamase ratio, 16 h; series mostly up to 76.8 µM. The gist of the method:
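β-lactamase reporter, VDR-UAS-bla HEK293T, agonist mode. Cells plated 5 h at 37 °C, compound titration 16 h at 37 °C, CCF4 dye 2 h RT, ratio 460/530 nm. Hill fit → EC50, efficacy vs 50 nM 1α,25-(OH)2D3.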

A short description of experiment [17]: qHTS assay for small molecule activators of the human pregnane X receptor (PXR) signaling pathway (AID 720659; call rule not given here; further: 0% is about no effect). The settings on record: DPX-2 HepG2 CYP3A4-luciferase, 24 h; series mostly up to 92.3 µM.
The nature of experiment [18]: Cell Viability - NIH 3T3 (AID 541).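 Further: cells exposed to compound for 40 hours; plate controls were DMSO alone for no effect and tamoxifen positive control for full effect; nearly all actives have a fitted effect of over 25% in size.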 The conditions noted are these: NIH 3T3 cell viability, qHTS; activity change, negative = cytotoxicity: at 92.2 µM (top of the series). The method, boiled down: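 AC50 values reflect concentration-dependent loss of intracellular ATP in NIH 3T3 cells after 40 hr treatment in complete culture medium, quantified by luciferase-based luminescence.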

The target of experiment [19] is Cytochrome P450 3A4 (Homo sapiens) (UniProt P08684). Kind of experiment: qHTS Assay for Inhibitors and Substrates of Cytochrome P450 3A4 (AID 884). Further: nearly all actives have a fitted effect of over 50% in size. Further: potency means the concentration at half of the fitted maximal effect. The conditions noted are these: recombinant CYP3A4, Luciferin-PPXE luminescence; series mostly up to 57.1 µM. The gist of the method:
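20 nM human CYP3A4 with 25 uM Luciferin-PPXE (at KM) in 200 mM KPO4, preincubated 10 min with compound; NADPH regeneration started a 60 min RT reaction. Luciferin detected by luminescence, normalized to 57 uM ketoconazole as full inhibition.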

Experiment [20] has as its target Tumor necrosis factor (Homo sapiens) (UniProt P01375). Briefly: qHTS assay to identify small molecules that stimulate Tumor Necrosis Factor-alpha (TNF-alpha) secretion (AID 651757; active means well fitted curve in the direction sought with a large enough effect in the signal ratio; the % refers to the signal ratio; further: 0% is about no effect). The settings on record: Human cells, HTRF 665/615 ratio; series mostly up to 92.2 µM. The method, boiled down: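 Secreted TNF-alpha from compound-treated THP-1 cells (17 hrs, 37 C) was quantified with a homogeneous time-resolved fluorescence antibody assay.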

Chain of Tumor necrosis factor (Homo sapiens) (P01375 whole entry, looked up): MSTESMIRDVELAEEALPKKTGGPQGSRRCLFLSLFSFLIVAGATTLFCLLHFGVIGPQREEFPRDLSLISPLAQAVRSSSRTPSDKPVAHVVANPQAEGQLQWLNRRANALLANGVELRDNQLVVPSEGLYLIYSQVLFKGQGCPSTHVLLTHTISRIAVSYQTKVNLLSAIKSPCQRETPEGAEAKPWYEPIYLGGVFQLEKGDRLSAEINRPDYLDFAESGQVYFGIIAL
Chain of Nuclear receptor ROR-gamma (Homo sapiens) (P51449 whole entry, looked up): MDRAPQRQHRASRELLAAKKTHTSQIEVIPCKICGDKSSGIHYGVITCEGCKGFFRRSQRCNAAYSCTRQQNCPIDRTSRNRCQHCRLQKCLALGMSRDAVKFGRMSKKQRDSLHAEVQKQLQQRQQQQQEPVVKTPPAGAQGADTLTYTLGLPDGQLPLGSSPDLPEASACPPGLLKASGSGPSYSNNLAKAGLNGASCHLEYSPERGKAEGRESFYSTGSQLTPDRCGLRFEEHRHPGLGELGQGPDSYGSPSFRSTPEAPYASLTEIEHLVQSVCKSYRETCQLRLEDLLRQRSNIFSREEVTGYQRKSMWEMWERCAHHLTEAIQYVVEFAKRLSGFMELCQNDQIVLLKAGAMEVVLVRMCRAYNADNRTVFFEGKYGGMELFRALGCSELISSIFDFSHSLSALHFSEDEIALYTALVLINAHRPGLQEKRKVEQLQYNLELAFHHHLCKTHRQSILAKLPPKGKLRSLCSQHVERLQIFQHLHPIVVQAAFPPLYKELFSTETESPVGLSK
Chain of Peroxisome proliferator-activated receptor gamma (Homo sapiens) (P37231 whole entry, looked up): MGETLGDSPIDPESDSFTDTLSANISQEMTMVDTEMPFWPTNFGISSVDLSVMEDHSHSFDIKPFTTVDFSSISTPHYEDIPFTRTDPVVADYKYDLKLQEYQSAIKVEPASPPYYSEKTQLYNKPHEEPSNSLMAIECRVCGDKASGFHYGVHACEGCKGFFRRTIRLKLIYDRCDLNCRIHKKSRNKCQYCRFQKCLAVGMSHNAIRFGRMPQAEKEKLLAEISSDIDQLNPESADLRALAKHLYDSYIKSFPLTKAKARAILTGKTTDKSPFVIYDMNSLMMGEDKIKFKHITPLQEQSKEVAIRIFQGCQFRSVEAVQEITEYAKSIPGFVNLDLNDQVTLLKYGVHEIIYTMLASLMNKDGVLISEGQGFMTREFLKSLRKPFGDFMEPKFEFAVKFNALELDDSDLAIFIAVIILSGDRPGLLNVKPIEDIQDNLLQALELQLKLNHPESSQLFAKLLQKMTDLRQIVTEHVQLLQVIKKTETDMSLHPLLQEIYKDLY
Chain of Estrogen receptor (Homo sapiens) (P03372 whole entry, looked up): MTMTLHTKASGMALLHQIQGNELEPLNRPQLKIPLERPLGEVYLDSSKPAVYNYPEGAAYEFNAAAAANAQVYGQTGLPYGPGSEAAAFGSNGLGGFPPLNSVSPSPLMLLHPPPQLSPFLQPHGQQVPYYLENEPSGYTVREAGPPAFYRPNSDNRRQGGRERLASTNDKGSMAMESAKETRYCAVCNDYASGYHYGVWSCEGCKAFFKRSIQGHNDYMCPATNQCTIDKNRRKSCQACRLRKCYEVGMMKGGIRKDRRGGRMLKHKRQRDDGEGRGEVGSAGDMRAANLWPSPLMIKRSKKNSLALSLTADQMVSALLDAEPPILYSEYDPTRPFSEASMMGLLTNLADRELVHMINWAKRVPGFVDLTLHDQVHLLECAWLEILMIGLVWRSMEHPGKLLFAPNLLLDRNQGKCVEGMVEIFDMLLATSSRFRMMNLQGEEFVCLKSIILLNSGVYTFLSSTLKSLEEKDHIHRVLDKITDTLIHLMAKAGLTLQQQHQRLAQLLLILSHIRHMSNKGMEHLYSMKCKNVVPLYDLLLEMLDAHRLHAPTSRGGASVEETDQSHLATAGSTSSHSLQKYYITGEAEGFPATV
Chain of Cytochrome P450 3A4 (Homo sapiens) (P08684 whole entry, looked up): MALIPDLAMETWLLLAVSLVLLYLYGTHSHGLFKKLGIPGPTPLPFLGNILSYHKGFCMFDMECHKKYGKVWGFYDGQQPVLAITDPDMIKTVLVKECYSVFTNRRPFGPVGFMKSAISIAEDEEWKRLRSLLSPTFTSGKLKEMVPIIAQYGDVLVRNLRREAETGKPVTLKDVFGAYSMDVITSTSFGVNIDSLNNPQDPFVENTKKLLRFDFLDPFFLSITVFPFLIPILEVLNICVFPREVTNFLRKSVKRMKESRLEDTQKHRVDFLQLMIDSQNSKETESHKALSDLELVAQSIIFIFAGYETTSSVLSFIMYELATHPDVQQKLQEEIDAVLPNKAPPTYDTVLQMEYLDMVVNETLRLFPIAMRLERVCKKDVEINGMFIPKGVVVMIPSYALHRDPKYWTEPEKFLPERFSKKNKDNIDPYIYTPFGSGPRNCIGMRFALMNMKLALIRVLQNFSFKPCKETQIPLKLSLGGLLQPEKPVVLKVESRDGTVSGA
Chain of Vitamin D3 receptor (Homo sapiens) (P11473 whole entry, looked up): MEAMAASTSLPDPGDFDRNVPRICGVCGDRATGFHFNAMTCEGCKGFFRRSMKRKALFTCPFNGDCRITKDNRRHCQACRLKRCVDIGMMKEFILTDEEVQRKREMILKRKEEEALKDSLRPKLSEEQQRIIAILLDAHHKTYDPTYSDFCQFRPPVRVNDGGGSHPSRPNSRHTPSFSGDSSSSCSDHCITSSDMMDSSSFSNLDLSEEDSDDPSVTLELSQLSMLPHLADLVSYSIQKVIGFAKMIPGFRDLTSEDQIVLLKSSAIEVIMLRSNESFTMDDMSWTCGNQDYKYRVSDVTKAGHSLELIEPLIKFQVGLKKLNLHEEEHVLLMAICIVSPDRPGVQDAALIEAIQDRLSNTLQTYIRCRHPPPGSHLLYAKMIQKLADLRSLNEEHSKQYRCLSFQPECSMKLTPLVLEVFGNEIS
Chain of Peroxisome proliferator-activated receptor delta (Homo sapiens) (Q03181 whole entry, looked up): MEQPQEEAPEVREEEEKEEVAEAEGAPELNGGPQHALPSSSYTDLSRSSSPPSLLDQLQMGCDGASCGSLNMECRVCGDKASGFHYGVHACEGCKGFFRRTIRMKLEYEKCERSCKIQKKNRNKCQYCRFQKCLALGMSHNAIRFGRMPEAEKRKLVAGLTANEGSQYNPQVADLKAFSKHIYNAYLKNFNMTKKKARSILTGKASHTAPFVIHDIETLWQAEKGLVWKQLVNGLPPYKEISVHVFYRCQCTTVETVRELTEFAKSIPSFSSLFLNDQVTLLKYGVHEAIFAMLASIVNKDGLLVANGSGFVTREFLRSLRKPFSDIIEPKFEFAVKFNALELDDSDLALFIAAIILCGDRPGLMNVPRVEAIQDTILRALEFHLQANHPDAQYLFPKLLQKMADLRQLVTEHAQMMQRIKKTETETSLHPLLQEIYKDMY

Regarding `Nc1ccc2c(c1)C(=O)c1ccccc1C2=O`, the Potency in [1] was 49.6 µM; in experiment [8], 10.6 µM (active) and 48.6 µM (active). Further, the Potency entry in [2], in experiment [4], in experiment [11] and in [12] was “inactive” each time. The call in experiment [3], in experiment [5], in [6] and in experiment [7] was inactive. The activation is 2.17% and 5.16% in experiment [9]; 1.2% and -1.21% in experiment [10].
For the molecule `CC(/C=C/C=C(C)/C=C/C(=O)O)=C\C=C\C=C(C)\C=C\C=C(C)\C=C\C(=O)O`, the Potency entry in experiment [2], in experiment [13], in experiment [4], in experiment [14], in experiment [15] and in experiment [16] was “inactive” throughout. The Potency result in [11] was “inactive”. The outcome in [5] and in [17] was inactive. Moreover, in [8], the Potency was 37.6 µM (active). Also, the activation is -5.5% in experiment [9] and -1.49% in experiment [10].
Take `Nc1cnn([C@@H]2O[C@H](CO)[C@@H](O)[C@H]2O)c(=O)n1`: the activity change, negative = cytotoxicity in [18] was 4.75%. The Potency result in [2], in experiment [13], in experiment [4], in experiment [19], in experiment [14] and in [15] was “inactive” in each case. In addition, the Potency result in experiment [16], in [8], in [20] and in experiment [12] was “inactive” throughout. Further, the molecule was called inactive in experiment [3], in experiment [5], in experiment [7] and in experiment [17]. Besides, the Potency in experiment [9] is 0.794 µM (active); in experiment [11] it was 5.31 µM (active).
In the case of `Cc1cc2nc(N)sc2cc1C`, the Potency result in [13], in [4], in [15], in experiment [16], in experiment [20] and in experiment [11] was “inactive” throughout. Besides, in experiment [12], the Potency entry is “inactive”. Moreover, the Potency in experiment [19] is 15.8 µM (active). Besides, the result in experiment [7] was inactive. Also, the activation in [9] was -2.08%; in experiment [10], -0.263%.
For the molecule `Brc1ccc(-c2ccccc2)cc1`, the Potency in experiment [1] was above 92 µM. In experiment [18], the activity change, negative = cytotoxicity was -9.21%. For the same molecule, the Potency entry in experiment [2], in [19], in experiment [15], in experiment [16], in [8] and in [20] was “inactive” throughout. The Potency result in [11] and in experiment [12] was “inactive” throughout. In addition, the activation in experiment [9] is -2.65%; in experiment [10], 2.79%. The molecule was called inactive in [17].
